# From article PMC7862700, “An all-to-all approach to the identification of sequence-specific readers for epigenetic DNA modifications on cytosine”
# Key:
# Test in all cases: DAPPL (digital affinity profiling via proximity ligation, sequencing); 10 mM Tris-HCl pH 7.5, 50 mM NaCl, 1 mM DTT, 4% glycerol, room temperature, 30 min; GST-TFs on glutathione beads, 16-mer random dsDNA library, 0.1% formaldehyde crosslink after washing; high values mean tight binding
# [1] = target: T1, FEV (Homo sapiens, UniProt Q99581 1-238); settings: protein: recombinant; tags: N-terminal GST; dsDNA, one strand shown
# T1 sequence: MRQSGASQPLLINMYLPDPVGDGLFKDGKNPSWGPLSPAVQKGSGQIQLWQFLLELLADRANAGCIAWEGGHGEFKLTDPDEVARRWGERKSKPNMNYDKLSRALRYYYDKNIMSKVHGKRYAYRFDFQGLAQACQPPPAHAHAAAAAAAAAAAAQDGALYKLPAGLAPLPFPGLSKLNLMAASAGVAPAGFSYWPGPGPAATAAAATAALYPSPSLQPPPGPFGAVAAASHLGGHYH
# Outline: (§1)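 Pools were built from human transcription factors expressed in yeast as GST fusions, captured on glutathione beads and DNA-barcoded, along with a tag-only sample. Incubation with 200 nmole of a 16-mer random double-stranded DNA library lasted 30 min at room temperature in Tris/NaCl/DTT/glycerol buffer, and was followed by washing, 0.1% formaldehyde crosslinking, proximity ligation, PCR amplification and Illumina NextSeq500 sequencing. Binding signal is the quotient of each hexamer's read frequency for a factor and its frequency for the tag-only sample.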
# [2] = target: ETV5 (Homo sapiens, UniProt P41161 1-510); settings: protein: recombinant; tags: N-terminal GST; dsDNA, one strand shown
# Outline: as §1
# [3] = target: HSF1 (Homo sapiens, UniProt Q00613 1-529); settings: protein: recombinant; tags: N-terminal GST; chain copies: 3; dsDNA, one strand shown
# Outline: as §1
# [4] = target: T2, SPIC (Homo sapiens, UniProt Q8N5J4 1-248); settings: protein: recombinant; tags: N-terminal GST; dsDNA, one strand shown
# T2 sequence: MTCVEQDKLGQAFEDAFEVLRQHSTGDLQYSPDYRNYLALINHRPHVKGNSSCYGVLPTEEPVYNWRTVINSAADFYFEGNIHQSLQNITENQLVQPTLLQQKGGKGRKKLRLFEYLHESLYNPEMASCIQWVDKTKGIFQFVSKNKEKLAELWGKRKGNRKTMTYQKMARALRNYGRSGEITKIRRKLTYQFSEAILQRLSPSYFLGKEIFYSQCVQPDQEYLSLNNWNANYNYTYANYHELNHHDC
# Outline: as §1
# [5] = target: ELF4 (Homo sapiens, UniProt Q99607 1-663); settings: protein: recombinant; tags: N-terminal GST; dsDNA, one strand shown
# Outline: as §1
# [6] = target: T3, ELK4 (Homo sapiens, UniProt P28324-2 1-405); settings: protein: recombinant; tags: N-terminal GST; dsDNA, one strand shown
# T3 sequence: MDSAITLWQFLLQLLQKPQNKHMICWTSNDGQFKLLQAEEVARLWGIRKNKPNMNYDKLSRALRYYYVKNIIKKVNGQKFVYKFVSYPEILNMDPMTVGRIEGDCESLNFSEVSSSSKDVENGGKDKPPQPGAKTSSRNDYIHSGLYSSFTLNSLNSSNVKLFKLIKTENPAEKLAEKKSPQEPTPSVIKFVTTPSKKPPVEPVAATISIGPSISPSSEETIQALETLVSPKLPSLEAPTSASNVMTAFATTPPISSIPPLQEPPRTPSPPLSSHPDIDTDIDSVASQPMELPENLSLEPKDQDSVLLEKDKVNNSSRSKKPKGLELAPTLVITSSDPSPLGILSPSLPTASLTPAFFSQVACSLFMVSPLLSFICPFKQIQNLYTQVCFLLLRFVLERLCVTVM
# Outline: as §1
# [7] = target: T4, ETV2 (Homo sapiens, UniProt O00321 1-342); settings: protein: recombinant; tags: N-terminal GST; dsDNA, one strand shown
# T4 sequence: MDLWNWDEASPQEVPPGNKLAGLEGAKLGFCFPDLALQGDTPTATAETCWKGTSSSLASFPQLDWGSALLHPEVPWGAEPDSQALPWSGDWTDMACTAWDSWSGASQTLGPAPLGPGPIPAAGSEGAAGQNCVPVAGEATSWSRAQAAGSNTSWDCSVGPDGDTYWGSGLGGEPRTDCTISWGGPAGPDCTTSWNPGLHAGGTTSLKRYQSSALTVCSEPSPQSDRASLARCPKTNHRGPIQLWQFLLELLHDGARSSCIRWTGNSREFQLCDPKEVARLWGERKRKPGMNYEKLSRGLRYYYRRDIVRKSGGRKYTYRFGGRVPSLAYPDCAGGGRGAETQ
# Outline: as §1
# [8] = target: T5, ELF3 (Homo sapiens, UniProt P78545 1-371); settings: protein: recombinant; tags: N-terminal GST; dsDNA, one strand shown
# T5 sequence: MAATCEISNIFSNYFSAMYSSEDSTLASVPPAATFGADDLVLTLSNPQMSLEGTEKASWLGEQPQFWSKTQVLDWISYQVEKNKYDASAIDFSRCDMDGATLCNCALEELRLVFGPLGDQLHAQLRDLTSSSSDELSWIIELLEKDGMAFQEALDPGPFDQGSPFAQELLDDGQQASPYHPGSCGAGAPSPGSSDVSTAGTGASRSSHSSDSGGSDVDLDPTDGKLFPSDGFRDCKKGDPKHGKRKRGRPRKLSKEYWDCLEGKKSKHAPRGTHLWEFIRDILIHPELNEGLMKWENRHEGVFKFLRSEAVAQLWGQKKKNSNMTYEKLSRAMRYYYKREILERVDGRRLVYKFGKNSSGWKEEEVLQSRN
# Outline: as §1
# [9] = target: CRX (Homo sapiens, UniProt O43186 1-299); settings: protein: recombinant; tags: N-terminal GST; dsDNA, one strand shown
# Outline: as §1
# [10] = target: ETV1 (Homo sapiens, UniProt P50549 1-477); settings: protein: recombinant; tags: N-terminal GST; dsDNA, one strand shown
# Outline: as §1
# [11] = target: T6, ERF (Homo sapiens, UniProt P50548 1-548); settings: protein: recombinant; tags: N-terminal GST; dsDNA, one strand shown
# T6 sequence: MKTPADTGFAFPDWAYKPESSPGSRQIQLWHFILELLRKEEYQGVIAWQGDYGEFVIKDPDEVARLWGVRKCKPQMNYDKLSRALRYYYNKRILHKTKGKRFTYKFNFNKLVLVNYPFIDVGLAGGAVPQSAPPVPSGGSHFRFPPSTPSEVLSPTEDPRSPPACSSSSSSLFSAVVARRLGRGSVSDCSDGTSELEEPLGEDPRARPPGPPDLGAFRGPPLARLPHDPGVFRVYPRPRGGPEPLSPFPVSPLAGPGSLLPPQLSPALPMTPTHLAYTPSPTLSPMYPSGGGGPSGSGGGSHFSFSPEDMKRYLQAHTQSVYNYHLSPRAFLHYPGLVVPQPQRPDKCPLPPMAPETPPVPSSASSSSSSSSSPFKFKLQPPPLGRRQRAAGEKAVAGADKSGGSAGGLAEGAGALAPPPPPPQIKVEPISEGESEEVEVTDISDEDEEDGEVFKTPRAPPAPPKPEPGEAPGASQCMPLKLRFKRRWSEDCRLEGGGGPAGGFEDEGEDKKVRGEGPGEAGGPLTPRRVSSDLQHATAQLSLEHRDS
# Outline: as §1
# [12] = target: T7, ETV3L (Homo sapiens, UniProt Q6ZN32 1-361); settings: protein: recombinant; tags: N-terminal GST; dsDNA, one strand shown
# T7 sequence: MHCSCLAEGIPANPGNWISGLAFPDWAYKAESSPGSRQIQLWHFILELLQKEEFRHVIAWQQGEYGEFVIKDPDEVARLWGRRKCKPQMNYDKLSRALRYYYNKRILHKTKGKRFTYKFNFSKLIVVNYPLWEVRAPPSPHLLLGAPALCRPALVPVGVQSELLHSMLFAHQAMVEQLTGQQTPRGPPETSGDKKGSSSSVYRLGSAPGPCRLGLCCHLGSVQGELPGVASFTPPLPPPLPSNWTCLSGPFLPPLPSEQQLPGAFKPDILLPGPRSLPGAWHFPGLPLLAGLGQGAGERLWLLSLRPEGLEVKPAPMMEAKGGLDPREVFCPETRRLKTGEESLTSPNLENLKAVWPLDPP
# Outline: as §1
# [13] = target: T8, ETS2 (Homo sapiens, UniProt P15036 1-469); settings: protein: recombinant; tags: N-terminal GST; dsDNA, one strand shown
# T8 sequence: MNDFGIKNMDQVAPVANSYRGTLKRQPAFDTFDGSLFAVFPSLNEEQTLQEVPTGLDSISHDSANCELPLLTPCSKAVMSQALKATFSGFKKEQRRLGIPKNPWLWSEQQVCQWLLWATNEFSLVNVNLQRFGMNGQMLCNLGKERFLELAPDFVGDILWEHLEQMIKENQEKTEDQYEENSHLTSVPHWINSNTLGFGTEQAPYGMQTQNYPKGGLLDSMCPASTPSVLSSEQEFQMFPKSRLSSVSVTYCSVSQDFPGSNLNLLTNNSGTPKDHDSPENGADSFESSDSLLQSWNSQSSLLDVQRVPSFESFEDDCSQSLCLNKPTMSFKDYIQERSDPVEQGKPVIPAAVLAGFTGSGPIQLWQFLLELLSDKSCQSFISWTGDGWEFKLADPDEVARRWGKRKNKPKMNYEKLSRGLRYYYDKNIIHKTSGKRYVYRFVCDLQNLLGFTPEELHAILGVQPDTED
# Outline: as §1
# [14] = target: T9, SPDEF (Homo sapiens, UniProt O95238 1-335); settings: protein: recombinant; tags: N-terminal GST; dsDNA, one strand shown
# T9 sequence: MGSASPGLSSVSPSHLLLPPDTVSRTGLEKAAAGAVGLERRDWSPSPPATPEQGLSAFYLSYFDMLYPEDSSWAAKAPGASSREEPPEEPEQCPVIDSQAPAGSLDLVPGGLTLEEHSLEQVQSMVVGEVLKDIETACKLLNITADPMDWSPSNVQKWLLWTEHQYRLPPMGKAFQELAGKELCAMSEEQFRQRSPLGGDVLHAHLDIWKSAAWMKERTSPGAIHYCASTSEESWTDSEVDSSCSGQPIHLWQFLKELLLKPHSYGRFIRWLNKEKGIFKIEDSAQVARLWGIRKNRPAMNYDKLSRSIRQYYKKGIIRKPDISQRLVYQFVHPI
# Outline: as §1
# [15] = target: T10, ETV7 (Homo sapiens, UniProt Q9Y603 1-341); settings: protein: recombinant; tags: N-terminal GST; dsDNA, one strand shown
# T10 sequence: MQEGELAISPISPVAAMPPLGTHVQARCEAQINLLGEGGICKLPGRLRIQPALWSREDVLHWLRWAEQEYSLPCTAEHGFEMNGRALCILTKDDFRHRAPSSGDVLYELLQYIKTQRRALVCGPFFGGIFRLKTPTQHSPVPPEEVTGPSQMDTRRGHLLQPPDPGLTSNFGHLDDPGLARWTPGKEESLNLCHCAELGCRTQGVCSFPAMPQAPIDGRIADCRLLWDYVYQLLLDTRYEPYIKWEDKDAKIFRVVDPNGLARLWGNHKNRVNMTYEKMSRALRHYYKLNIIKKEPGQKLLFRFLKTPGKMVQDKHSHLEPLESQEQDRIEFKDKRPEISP
# Outline: as §1
# [16] = target: T11, ELF5 (Homo sapiens, UniProt Q9UKW6-2 1-255); settings: protein: recombinant; tags: N-terminal GST; dsDNA, one strand shown
# T11 sequence: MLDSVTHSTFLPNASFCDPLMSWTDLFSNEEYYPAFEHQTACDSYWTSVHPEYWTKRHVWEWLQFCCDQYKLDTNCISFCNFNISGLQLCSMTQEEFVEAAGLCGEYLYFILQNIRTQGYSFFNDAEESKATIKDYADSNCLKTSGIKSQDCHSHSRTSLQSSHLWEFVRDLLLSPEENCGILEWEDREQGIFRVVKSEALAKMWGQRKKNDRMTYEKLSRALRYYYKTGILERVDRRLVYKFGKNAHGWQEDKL
# Outline: as §1
# [17] = target: T12, ETV3 (Homo sapiens, UniProt P41162-2 1-143); settings: protein: recombinant; tags: N-terminal GST; dsDNA, one strand shown
# T12 sequence: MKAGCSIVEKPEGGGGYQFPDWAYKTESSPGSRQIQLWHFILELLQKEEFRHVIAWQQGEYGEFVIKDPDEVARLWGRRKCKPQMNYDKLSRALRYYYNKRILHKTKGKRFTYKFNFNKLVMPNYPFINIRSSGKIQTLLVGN
# Outline: as §1
# [18] = target: ETV6 (Homo sapiens, UniProt P41212 1-452); settings: protein: recombinant; tags: N-terminal GST; dsDNA, one strand shown
# Outline: as §1
# ETV6, sequence (P41212 whole entry): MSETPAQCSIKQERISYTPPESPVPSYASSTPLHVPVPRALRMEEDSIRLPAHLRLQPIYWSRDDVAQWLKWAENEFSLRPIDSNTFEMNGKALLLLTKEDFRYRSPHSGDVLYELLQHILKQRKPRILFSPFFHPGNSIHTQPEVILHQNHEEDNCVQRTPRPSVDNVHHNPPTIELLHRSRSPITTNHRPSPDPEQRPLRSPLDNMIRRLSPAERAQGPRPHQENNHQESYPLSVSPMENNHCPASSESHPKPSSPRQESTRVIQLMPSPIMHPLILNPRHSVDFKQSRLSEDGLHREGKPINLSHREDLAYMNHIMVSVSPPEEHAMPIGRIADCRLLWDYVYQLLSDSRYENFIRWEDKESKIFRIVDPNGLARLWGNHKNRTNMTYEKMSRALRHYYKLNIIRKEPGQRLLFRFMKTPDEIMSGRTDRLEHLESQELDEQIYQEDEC
# ETV1, sequence (P50549 whole entry): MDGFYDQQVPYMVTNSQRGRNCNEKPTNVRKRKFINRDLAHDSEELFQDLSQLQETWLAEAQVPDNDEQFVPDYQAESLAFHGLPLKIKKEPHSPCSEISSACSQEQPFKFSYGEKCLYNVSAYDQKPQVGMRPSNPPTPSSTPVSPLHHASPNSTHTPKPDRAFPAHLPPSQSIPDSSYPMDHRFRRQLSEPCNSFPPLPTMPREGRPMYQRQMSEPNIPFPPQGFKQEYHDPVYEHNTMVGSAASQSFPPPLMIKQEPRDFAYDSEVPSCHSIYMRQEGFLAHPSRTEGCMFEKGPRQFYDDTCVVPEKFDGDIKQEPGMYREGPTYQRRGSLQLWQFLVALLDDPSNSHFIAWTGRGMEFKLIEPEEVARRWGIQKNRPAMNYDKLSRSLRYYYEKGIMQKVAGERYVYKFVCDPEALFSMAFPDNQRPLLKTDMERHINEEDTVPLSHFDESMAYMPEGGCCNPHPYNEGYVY
# CRX, sequence (O43186 whole entry): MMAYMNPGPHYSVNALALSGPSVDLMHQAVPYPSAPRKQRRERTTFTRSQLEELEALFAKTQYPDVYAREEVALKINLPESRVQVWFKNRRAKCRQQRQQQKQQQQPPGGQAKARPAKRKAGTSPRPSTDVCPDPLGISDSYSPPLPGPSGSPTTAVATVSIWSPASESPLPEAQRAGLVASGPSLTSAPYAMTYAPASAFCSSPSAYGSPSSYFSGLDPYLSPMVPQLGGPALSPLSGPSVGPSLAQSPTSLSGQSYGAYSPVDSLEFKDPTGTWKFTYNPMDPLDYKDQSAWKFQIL
# ETV5, sequence (P41161 whole entry): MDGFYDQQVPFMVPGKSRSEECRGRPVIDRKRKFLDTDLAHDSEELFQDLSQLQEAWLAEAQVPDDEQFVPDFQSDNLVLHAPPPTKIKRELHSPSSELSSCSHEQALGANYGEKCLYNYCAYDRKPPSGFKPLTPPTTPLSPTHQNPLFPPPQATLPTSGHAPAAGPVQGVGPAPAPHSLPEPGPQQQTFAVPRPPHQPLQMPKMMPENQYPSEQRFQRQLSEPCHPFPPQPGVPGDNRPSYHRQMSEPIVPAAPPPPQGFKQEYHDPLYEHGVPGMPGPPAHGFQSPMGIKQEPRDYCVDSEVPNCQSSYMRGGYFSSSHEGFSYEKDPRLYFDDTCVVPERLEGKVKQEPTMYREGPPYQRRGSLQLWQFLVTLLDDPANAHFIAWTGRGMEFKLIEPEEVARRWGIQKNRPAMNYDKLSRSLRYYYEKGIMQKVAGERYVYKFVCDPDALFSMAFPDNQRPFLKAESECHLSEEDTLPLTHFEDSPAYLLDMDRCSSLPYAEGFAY
# HSF1, sequence (Q00613 whole entry): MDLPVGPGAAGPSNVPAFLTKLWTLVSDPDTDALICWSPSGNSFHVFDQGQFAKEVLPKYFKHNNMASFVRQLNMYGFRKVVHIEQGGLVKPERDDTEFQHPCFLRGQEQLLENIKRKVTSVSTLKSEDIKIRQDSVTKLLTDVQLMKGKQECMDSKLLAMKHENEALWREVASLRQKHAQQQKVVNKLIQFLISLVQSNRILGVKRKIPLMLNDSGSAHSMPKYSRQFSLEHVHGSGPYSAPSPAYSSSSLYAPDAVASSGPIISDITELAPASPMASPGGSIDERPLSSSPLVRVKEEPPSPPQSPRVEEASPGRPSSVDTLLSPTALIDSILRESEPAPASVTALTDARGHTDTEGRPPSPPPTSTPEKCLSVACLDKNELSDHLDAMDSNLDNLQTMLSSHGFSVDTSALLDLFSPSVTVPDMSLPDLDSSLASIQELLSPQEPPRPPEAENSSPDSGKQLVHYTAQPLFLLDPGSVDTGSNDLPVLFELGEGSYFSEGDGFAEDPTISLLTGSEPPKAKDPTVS
# ELF4, sequence (Q99607 whole entry): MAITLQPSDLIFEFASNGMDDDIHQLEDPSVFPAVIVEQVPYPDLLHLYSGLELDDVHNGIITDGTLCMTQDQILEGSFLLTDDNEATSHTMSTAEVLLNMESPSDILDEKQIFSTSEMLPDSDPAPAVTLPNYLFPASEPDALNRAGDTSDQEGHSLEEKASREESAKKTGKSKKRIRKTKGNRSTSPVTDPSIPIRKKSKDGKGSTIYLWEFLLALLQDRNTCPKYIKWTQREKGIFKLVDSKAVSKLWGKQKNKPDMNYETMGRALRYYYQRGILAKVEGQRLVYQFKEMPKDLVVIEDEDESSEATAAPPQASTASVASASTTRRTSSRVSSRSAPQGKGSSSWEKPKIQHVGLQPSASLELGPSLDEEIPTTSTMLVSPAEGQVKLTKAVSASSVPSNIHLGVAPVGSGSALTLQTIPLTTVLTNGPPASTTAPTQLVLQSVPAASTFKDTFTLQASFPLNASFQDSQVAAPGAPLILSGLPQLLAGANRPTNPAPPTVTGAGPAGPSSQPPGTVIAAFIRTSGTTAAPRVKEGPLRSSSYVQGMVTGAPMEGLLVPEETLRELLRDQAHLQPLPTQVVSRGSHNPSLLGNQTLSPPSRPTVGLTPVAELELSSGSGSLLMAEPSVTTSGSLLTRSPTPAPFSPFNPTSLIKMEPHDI
sequence,measurement,setting,value
ACTATA,binding signal,[1],"1.29 fold enrichment (6-mer frequency, TF over GST control)"
same,binding signal,[2],"1.33 fold enrichment (6-mer frequency, TF over GST control)"
same,binding signal,[3],"1.26 fold enrichment (6-mer frequency, TF over GST control)"
same,binding signal,[4],"1.26 fold enrichment (6-mer frequency, TF over GST control)"
same,binding signal,[5],"1.3 fold enrichment (6-mer frequency, TF over GST control)"
same,binding signal,[6],"1.42 fold enrichment (6-mer frequency, TF over GST control)"
same,binding signal,[7],"1.3 fold enrichment (6-mer frequency, TF over GST control)"
same,binding signal,[8],"1.38 fold enrichment (6-mer frequency, TF over GST control)"
same,binding signal,[9],"1.4 fold enrichment (6-mer frequency, TF over GST control)"
same,binding signal,[10],"1.26 fold enrichment (6-mer frequency, TF over GST control)"
same,binding signal,[11],"1.29 fold enrichment (6-mer frequency, TF over GST control)"
same,binding signal,[12],"1.24 fold enrichment (6-mer frequency, TF over GST control)"
same,binding signal,[13],"1.36 fold enrichment (6-mer frequency, TF over GST control)"
same,binding signal,[14],"1.42 fold enrichment (6-mer frequency, TF over GST control)"
same,binding signal,[15],"1.28 fold enrichment (6-mer frequency, TF over GST control)"
same,binding signal,[16],"1.35 fold enrichment (6-mer frequency, TF over GST control)"
same,binding signal,[17],"1.33 fold enrichment (6-mer frequency, TF over GST control)"
same,binding signal,[18],"1.31 fold enrichment (6-mer frequency, TF over GST control)"
